# PAX8 inh HTS – inhibitors of PAX8-driven TPO luciferase reporter, primary screen, RMG-I cells, single concentration. SteadyGlo, 24 h. AID 652154, 2013. inhibition, % at 12.6 µM. 360,000 compounds, 1.2% hits;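 active = mean replicate inhibition at least 60% with every replicate also reaching 60%; inconclusive = only one of the two criteria is met; inactive = mean below 60% and not all replicates reaching 60%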;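 also: luciferase light reporting Pax8 driven TPO promoter activity; plate controls were median of neutral control wells for no effect and mitoxantrone controls for full effect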
# esBAF inh – Bmi1 luciferase reporter increase in mESCs, primary screen, esBAF inhibitor project, mouse ES cells, Bmi1 luciferase knock-in, single point; 24 h; 100% = twice the neutral-well signal; reporter increase, % at 12.5 µM; 350,000 compounds, 2% hits; in the data active = activation above about 40%; inconclusive = no clear call, values can overlap the other calls;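 also: 0% = median of the plate's neutral control wells and 100% = double that signal; a rise in the Bmi1 reporter signal indicates esBAF inhibition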
# TRPM1 prom inh – inhibitors of MITF-dependent TRPM1 promoter reporter, primary screen, cell-based, SK-MEL-5, single point, luciferase; SK-MEL-5 TRPM1 promoter luciferase, 24 h; inhibition, % at 12.5 µM; 330,000 compounds, 0.83% hits; AID 488899, 2010;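 active = mean inhibition across replicates of 60% or more, whatever share of single replicates reaches that level; inconclusive = some that reach 60%, reason not given; inactive = mean inhibition across replicates below 60%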
# EWS-Fli block – EWS/Fli-driven NR0B1 reporter inhibitors, primary screen, A673 cells, NR0B1 luciferase, luminescence, MLPCN library; viability-normalised; inhibition, % at 12.6 µM; 350,000 compounds, 0.67% hits; AID 651661, 2012;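 active = mean inhibition of at least 50% after viability correction, with every replicate also passing that limit; inconclusive = mean reaches 50% but only one of two replicates passes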;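 also: firefly luciferase signal divided by Alamar Blue viability fluorescence both relative to DMSO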
# MITF act – activators of MITF-driven TRPM1 promoter reporter, primary screen, cell-based, SK-MEL-5, luciferase, single point. SK-MEL-5 TRPM1-promoter luciferase, 24 h; % of positive control, neutral wells = 0. activation, % at 12.5 µM. 300,000 compounds, 0.75% hits. AID 588334, 2011;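 active = mean activation of at least 80% with every replicate also reaching 80%; inconclusive = mean reaches 80% but some replicate falls short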;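 also: 0% = neutral control wells and 100% = parthenolide positive control wells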
# Wnt bcat act – Wnt/beta-catenin pathway activators, primary screen, cell-based, plate reader, single point; Wnt/beta-catenin reporter cell assay, activator; 300,000 compounds, 1.2% hits; AID 743398, 2014; activation, % at 9.35 µM; in the data active = activation above about 30%, passing the limit was not always enough; inconclusive = no clear call, values can overlap the other calls;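 also: 0% = neutral control wells and 100% = positive control wells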
# Active calls of the source: *; i = inactive; ? = inconclusive; / = no result given. Only some compounds are listed: those with a hit (about 4% of all), similar ones and a draw of the others.
SMILES,PAX8 inh HTS,esBAF inh,TRPM1 prom inh,EWS-Fli block,MITF act,Wnt bcat act
Oc1ccccc1/C=N/NC(=S)NC1CC2CCC1C2 (stereo unspecified),-68,66*,-44,-38,43,23
O=C(Nc1ccc2c(c1)OCO2)N[C@H]1CC[C@H](CC(=O)N2CCN(c3ccccc3)CC2)O[C@H]1CO,-3,0,/,-9,/,/
Cc1ccc(C(=O)C[n+]2cc(-c3ccc(C)cc3)n3c2CCCCC3)cc1,/,5,76*,/,-77,/
C[C@@H]1CN([C@H](C)CO)C(=O)Cc2cc(NC(=O)Nc3ccc(C(F)(F)F)cc3)ccc2O[C@@H]1CN(C)S(=O)(=O)c1ccc(F)cc1,7,1,/,1,/,/
CCC(C)C(=O)N1CCCC(c2nc(-c3cccs3)no2)C1 (stereo unspecified),-115,53*,-91,/,?,?
COc1ccccc1C(=O)COC(=O)c1cccs1,-45,81*,-76,6,80,-2
C[C@@H]1CN([C@H](C)CO)C(=O)c2cccc(NC(=O)CCCCCC(=O)Nc3ccccc3N)c2O[C@H]1CN(C)C(=O)Nc1ccc(F)cc1,-22,/,/,/,/,/
COc1ccc(S(=O)(=O)Nc2ccc3c(c2)C(=O)N([C@@H](C)CO)C[C@H](C)[C@@H](CN(C)C(=O)NC2CCCCC2)O3)cc1,/,-3,/,1,/,/
Cc1noc(C)c1NC(=O)Nc1ccc2c(c1)C(=O)N([C@H](C)CO)C[C@H](C)[C@@H](CN(C)C(=O)Nc1ccccc1)OCCCC[C@@H](C)O2,-2,1,/,-9,/,/
COc1ccc(CNC(=O)C[C@H]2C[C@H]3c4cc(NC(=O)CC5CC5)ccc4O[C@H]3[C@@H](CO)O2)cc1,-4,-4,/,9,/,/
CO[C@H]1CN(C)C(=O)c2ccc(NS(C)(=O)=O)cc2OC[C@H](C)N(Cc2ccccn2)C[C@@H]1C,/,/,/,5,/,/
CCC1CCCCN1CCCNC(=O)c1ccc2nc(N3CCCCC3)sc2c1 (stereo unspecified),-152,?,-91,-67,?,-1
CC(C)c1nnc(NC(=O)CCS(=O)(=O)c2nc(-c3cccs3)cc(C(F)(F)F)n2)s1,/,-14,60,/,/,/
COc1ccc(CCCNC(=O)C2CCC(=O)N(Cc3ccccc3F)C2)cc1 (stereo unspecified),-37,11,-34,/,38,9
CC(C)(C)OC(=O)N1CCC(NC(=O)c2ncn(Cc3ccccc3)c2C(=O)NC2CCN(C(=O)OC(C)(C)C)CC2)CC1,38,35,i,10,432*,-6
CC(=O)Nc1ccc2nc(NC(=O)COc3ccccc3C)sc2c1,-20,22,-36,-12,37,2
CC1CCC(NC(=O)c2cc3ccccc3cc2O)CC1 (stereo unspecified),-183,77*,-90,-69,94*,46*
C/C(=N/NC(=O)c1ccccn1)c1ccncc1,-69,6,-33,-68,39,13
Nc1nc(CCl)nc(Nc2ccc3ccccc3c2)n1,98*,/,15,53*,-15,-1
C=C1CC(COc2ccc3c(C)c(Cl)c(=O)oc3c2)(c2ccccc2)OC1=O (stereo unspecified),100*,/,101*,?,/,-1
COc1ccc(CCNC(=O)COC(=O)c2cccs2)cc1OC,-29,-4,-9,2,9,2
COc1ccc(N=CC2=C(O)c3ccccc3C2=O)cc1,-30,/,30,/,-32,-13
CC1CCN(C(=O)CNC(=O)c2ccc(Br)o2)CC1,-142,27,-69,-59,71,38*
Cc1ccccc1C(=O)NCCSc1ccccc1,/,55*,-92,/,96*,/
CN(C)C(=O)[C@H]1[C@H](CO)[C@H]2Cn3c(ccc(-c4cccc(F)c4)c3=O)[C@H]2N1C(=O)c1ccccn1,11,2,/,1,/,/
SMILES,PAX8 inh HTS,esBAF inh,TRPM1 prom inh,EWS-Fli block,MITF act,Wnt bcat act
COc1ccc(Nc2nc(N)nc(CN3CCOCC3)n2)cc1,/,2,12,/,-6,-3
CCCOc1ccc(CSc2nc3ccccc3[nH]2)cc1,/,-1,-33,/,30,/
CCOc1ccc(C(=O)c2cccs2)cc1,/,48*,-58,/,65,-1
COc1ccc(S(=O)(=O)N(C)C[C@H]2OCc3ccccc3-c3c(n(C)c4ccccc34)C(=O)N([C@H](C)CO)C[C@H]2C)cc1,/,-1,/,9,/,/
CNC[C@@H]1Oc2ccc(NC(=O)NC(C)C)cc2CC(=O)N([C@H](C)CO)C[C@@H]1C,14,-1,/,-11,/,/
COc1ccccc1OC(=O)CCN1c2ccccc2Sc2ccccc21,-13,/,-8,/,13,4
C[C@@H]1CN([C@@H](C)CO)S(=O)(=O)c2ccc(C3=CCCCC3)cc2O[C@H]1CN(C)C(=O)CN(C)C,/,-7,/,5,/,/
COc1cccc(NC(=O)NCc2ccccn2)c1,-40,-5,2,-39,3,37*
O=C(N/N=C/c1ccc(OC(=O)c2ccccc2)cc1)c1cccc(O)c1,-20,/,-14,-11,16,47*
CN(C)S(=O)(=O)c1cccc(NC(=S)NC23CC4CC(CC(C4)C2)C3)c1,-1,-4,1,1,-1,-2
C=CCN1C(=O)[C@]2(CCS(=O)(=O)c3ccccc3)N=C(c3ccc(OCCCO)cc3)O[C@@H]2c2ccccc21,7,/,/,-8,/,/
Cc1cccc(C(=O)OCC(=O)N2CCCCCC2)c1C,/,64*,-80,-3,79,34*
CS(=O)(=O)N1N=C(c2ccc(Br)cc2)CC1c1cccs1 (stereo unspecified),/,77*,-23,/,21,/
C[C@@H]1CCCCO[C@H](CN(C)C(=O)C2CCCCC2)[C@@H](C)CN([C@@H](C)CO)C(=O)c2cc(N(C)C)ccc2O1,11,4,/,-5,/,/
Cn1c(-c2ccc(F)c(F)c2)cc2onc(-c3ccccc3)c2c1=O,-221,39,-109,-76,116*,64*
CN(C)CC(=O)Nc1ccc2c(c1)[C@@H]1C[C@H](CC(=O)NC3CCCC3)O[C@@H](CO)[C@@H]1O2,-4,-2,/,-3,/,/
OC[C@H]1O[C@@H](c2nc3ccc(-c4nc(-c5ccc(Br)cc5)no4)cc3[nH]2)C[C@@H]1O,-257,55*,/,-110,/,22
